Laboratory results published in PubChem BioAssay AID1159580 (chemical genetic matrix, 2015).
Hit rate of the full screen: of about 5,500 compounds, about 2,000 (36%) were called active. About 18% were inconclusive and are not listed. Cut-off read from the data, not from the text of the source: active = normalized growth mostly below about 0.91 (no sharp cut-off); inconclusive = no clear call, values can overlap the other calls; inactive = mostly above about 0.92. This is one part of the list.

Experiment: chemical genetic growth profiling, strain panel (AID 1159580);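 note: tested at 20 µM; growth read once vehicle control cultures reached saturation at 30 °C; 1 = growth at the plate median or of vehicle wells; lower values mean less growth of the strain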
Conditions: growth OD

Measured: normalized growth

CC1Cc2ccccc2N1NC(=O)c1ccc(Cl)c(S(N)(=O)=O)c1 (centres undefined)
inactive: S. cerevisiae deletion strains, locus YJR043C, strain POL32, stronger effect = lower value 1.02 | S. cerevisiae deletion strains, locus YJR066W, strain TOR1, stronger effect = lower value 0.94 | S. cerevisiae deletion strains, locus YJR075W, strain HOC1, stronger effect = lower value 1.01 | S. cerevisiae deletion strains, locus YKL009W, strain mrt4, stronger effect = lower value 1.01 | S. cerevisiae deletion strains, locus YKL068W, stronger effect = lower value 0.994 | S. cerevisiae deletion strains, locus YKL085W, strain MDH1 (second series), stronger effect = lower value 0.988 | S. cerevisiae deletion strains, locus YKL085W, strain MDH1, stronger effect = lower value 0.988 | S. cerevisiae deletion strains, locus YKL160W, strain elf1, stronger effect = lower value 0.991 | S. cerevisiae deletion strains, locus YKR001C, strain vps1, stronger effect = lower value 1.01 | S. cerevisiae deletion strains, locus YKR026C, strain gcn3, stronger effect = lower value 0.997 | S. cerevisiae deletion strains, locus YKR091W, strain srl3, stronger effect = lower value 0.997 | S. cerevisiae deletion strains, locus YLL001W, strain dnm1, stronger effect = lower value 0.994 | S. cerevisiae deletion strains, locus YLL026W, stronger effect = lower value 0.999 | S. cerevisiae deletion strains, locus YLL041C, strain sdh2, stronger effect = lower value 0.998 | S. cerevisiae deletion strains, locus YLR027C, strain aat2, stronger effect = lower value 1 | S. cerevisiae deletion strains, locus YLR039C, strain RIC1, stronger effect = lower value 1.03 | S. cerevisiae deletion strains, locus YLR058C, strain SHM2, stronger effect = lower value 1.01 | S. cerevisiae deletion strains, locus YLR102C, strain apc9, stronger effect = lower value 0.989 | S. cerevisiae deletion strains, locus YLR113W, strain HOG1, stronger effect = lower value 1 | S. cerevisiae deletion strains, locus YLR221C, strain rsa3, stronger effect = lower value 0.989 | S. cerevisiae deletion strains, locus YLR258W, strain gsy2, stronger effect = lower value 1.01 | S. cerevisiae deletion strains, locus YLR262C, strain YPT6 (second series), stronger effect = lower value 0.996 | S. cerevisiae deletion strains, locus YLR262C, strain YPT6, stronger effect = lower value 1.04 | S. cerevisiae deletion strains, locus YLR268W, strain sec22, stronger effect = lower value 1.03 | S. cerevisiae deletion strains, locus YLR320W, strain mms22, stronger effect = lower value 1 | S. cerevisiae deletion strains, locus YLR330W, strain CHS5, stronger effect = lower value 1.01 | S. cerevisiae deletion strains, locus YLR342W, strain FKS1 (second series), stronger effect = lower value 1.01 | S. cerevisiae deletion strains, locus YLR342W, strain FKS1, stronger effect = lower value 0.999 | S. cerevisiae deletion strains, locus YLR357W, strain rsc2, stronger effect = lower value 1.03 | S. cerevisiae deletion strains, locus YLR370C, strain arc18, stronger effect = lower value 1.01 | S. cerevisiae deletion strains, locus YLR371W, strain rom2, stronger effect = lower value 0.99 | S. cerevisiae deletion strains, locus YLR384C, strain iki3, stronger effect = lower value 1.01 | S. cerevisiae deletion strains, locus YLR418C, strain cdc73, stronger effect = lower value 0.989 | S. cerevisiae deletion strains, locus YML016C, strain PPZ1, stronger effect = lower value 1.01 | S. cerevisiae deletion strains, locus YML032C, strain rad52, stronger effect = lower value 0.994 | S. cerevisiae deletion strains, locus YML120C, strain ndi1, stronger effect = lower value 0.987 | S. cerevisiae deletion strains, locus YML124C, strain tub3, stronger effect = lower value 0.999 | S. cerevisiae deletion strains, locus YMR058W, strain fet3, stronger effect = lower value 1.01 | S. cerevisiae deletion strains, locus YMR078C, strain ctf18, stronger effect = lower value 0.994 | S. cerevisiae deletion strains, locus YMR125W, strain sto1, stronger effect = lower value 1.01 | S. cerevisiae deletion strains, locus YMR129W, stronger effect = lower value 1.01 | S. cerevisiae deletion strains, locus YMR205C, strain PFK2, stronger effect = lower value 0.985 | S. cerevisiae deletion strains, locus YMR223W, strain ubp8, stronger effect = lower value 0.977 | S. cerevisiae deletion strains, locus YMR231W, strain pep5, stronger effect = lower value 1 | S. cerevisiae deletion strains, locus YMR263W, strain SAP30, stronger effect = lower value 1.02 | S. cerevisiae deletion strains, locus YMR307W, strain GAS1, stronger effect = lower value 1.04 | S. cerevisiae deletion strains, locus YNL067W, strain RPL9B, stronger effect = lower value 1.01 | S. cerevisiae deletion strains, locus YNL071W, strain lat1, stronger effect = lower value 1.01 | S. cerevisiae deletion strains, locus YNL183C, strain NPR1, stronger effect = lower value 0.958 | S. cerevisiae deletion strains, locus YNL209W, strain ssb2, stronger effect = lower value 1 | S. cerevisiae deletion strains, locus YNL233W, strain BNI4, stronger effect = lower value 1.01 | S. cerevisiae deletion strains, locus YNL248C, strain rpa49, stronger effect = lower value 0.989 | S. cerevisiae deletion strains, locus YNL250W, strain rad50, stronger effect = lower value 0.984 | S. cerevisiae deletion strains, locus YNL271C, strain bni1, stronger effect = lower value 0.995 | S. cerevisiae deletion strains, locus YNL298W, strain CLA4, stronger effect = lower value 0.995 | S. cerevisiae deletion strains, locus YNL307C, strain MCK1, stronger effect = lower value 0.996 | S. cerevisiae deletion strains, locus YNL322C, strain KRE1 (second series), stronger effect = lower value 0.997 | S. cerevisiae deletion strains, locus YNR049C, strain mso1, stronger effect = lower value 1 | S. cerevisiae deletion strains, locus YNR052C, strain pop2, stronger effect = lower value 0.991 | S. cerevisiae deletion strains, locus YOL006C, strain TOP1, stronger effect = lower value 1.01 | S. cerevisiae deletion strains, locus YOL012C, strain htz1 0.983 | S. cerevisiae deletion strains, locus YOL147C, strain pex11, stronger effect = lower value 1 | S. cerevisiae deletion strains, locus YOR001W, strain rrp6, stronger effect = lower value 0.975 | S. cerevisiae deletion strains, locus YOR061W, strain CKA2, stronger effect = lower value 1.02 | S. cerevisiae deletion strains, locus YOR069W, strain VPS5, stronger effect = lower value 1.01 | S. cerevisiae deletion strains, locus YOR070C, strain gyp1, stronger effect = lower value 1 | S. cerevisiae deletion strains, locus YOR080W, strain dia2, stronger effect = lower value 1 | S. cerevisiae deletion strains, locus YOR083W, strain WHI5, stronger effect = lower value 0.983 | S. cerevisiae deletion strains, locus YOR106W, strain vam3, stronger effect = lower value 0.981 | S. cerevisiae deletion strains, locus YOR136W, strain idh2, stronger effect = lower value 0.992 | S. cerevisiae deletion strains, locus YOR144C, strain elg1, stronger effect = lower value 0.998 | S. cerevisiae deletion strains, locus YOR184W, strain ser1, stronger effect = lower value 0.982 | S. cerevisiae deletion strains, locus YOR231W, strain MKK1, stronger effect = lower value 0.971 | S. cerevisiae deletion strains, locus YOR265W, strain rbl2, stronger effect = lower value 1.02 | S. cerevisiae deletion strains, locus YOR270C, strain vph1, stronger effect = lower value 0.997 | S. cerevisiae deletion strains, locus YOR290C, strain snf2, stronger effect = lower value 0.952 | S. cerevisiae deletion strains, locus YOR316C, strain cot1, stronger effect = lower value 0.994 | S. cerevisiae deletion strains, locus YPL051W, strain arl3, stronger effect = lower value 0.993 | S. cerevisiae deletion strains, locus YPL055C, strain LGE1, stronger effect = lower value 1 | S. cerevisiae deletion strains, locus YPL078C, strain atp4, stronger effect = lower value 0.984 | S. cerevisiae deletion strains, locus YPL106C, strain sse1, stronger effect = lower value 0.994 | S. cerevisiae deletion strains, locus YPL240C, strain hsp82, stronger effect = lower value 1.01 | S. cerevisiae deletion strains, locus YPL256C, strain CLN2, stronger effect = lower value 0.998 | S. cerevisiae deletion strains, locus YPR119W, strain clb2, stronger effect = lower value 0.991 | S. cerevisiae deletion strains, locus YPR141C, strain kar3, stronger effect = lower value 0.998 | S. cerevisiae deletion strains, locus YPR163C, strain tif3, stronger effect = lower value 1 | S. cerevisiae deletion strains, locus YPR167C, strain met16, stronger effect = lower value 0.997 | S. cerevisiae deletion strains, strain wtn01, stronger effect = lower value 1.02 | S. cerevisiae strains, strain wild type, stronger effect = lower value 1.01
